# Screen size: about 290,000 compounds; about 370 (0.13%) were called active. What follows is part of a selection rich in actives, with near analogues and random picks from the rest. Entries with a potency or affinity are not part of this list. A number with no mark means an inactive call.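 The calls were made as follows: active = spots per cell inhibited over 60%, with over 100 cells counted and total cytoplasm intensity under 500,000; inconclusive = wells with under 100 cells, flagged as likely toxic; inactive = the rest.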
# Target: G-protein coupled receptor 55 (Homo sapiens) (UniProt Q9Y2T6)
# Sequence (Q9Y2T6 whole entry, looked up): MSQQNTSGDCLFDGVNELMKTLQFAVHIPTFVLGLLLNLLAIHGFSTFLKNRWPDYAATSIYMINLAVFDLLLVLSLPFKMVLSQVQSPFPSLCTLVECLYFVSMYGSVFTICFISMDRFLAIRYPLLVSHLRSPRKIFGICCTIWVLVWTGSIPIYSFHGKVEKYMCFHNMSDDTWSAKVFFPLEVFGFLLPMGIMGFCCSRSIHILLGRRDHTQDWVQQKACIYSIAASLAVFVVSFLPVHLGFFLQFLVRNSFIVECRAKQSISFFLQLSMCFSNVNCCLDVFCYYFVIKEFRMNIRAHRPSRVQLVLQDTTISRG
# Assay: inhibition of LPI-stimulated GPR55 beta-arrestin translocation – imaging, U2OS, beta-arrestin-GFP, LPI agonist, primary screen (AID 2013);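 also: U2OS cells stably carrying GPR55 and arrestin-GFP stimulated by 5 µM LPI near EC80; imaged beta-arrestin-GFP aggregate spots per cell after agonist stimulation; plate controls were LPI-stimulated DMSO wells for no effect and DMSO wells without LPI for full effect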
# Settings: LPI antagonism, at 10 µM, stronger effect = higher value
row,SMILES,inhibition
1,COc1ccccc1NC(=O)CN1CCN(CC(=O)Nc2cc(NC(C)=O)ccc2OC)CC1,-4.4%
2,COc1ccc(C(=O)Nc2ccc(/C(C)=N/NC(=O)c3ccncc3)cc2)cc1,10.6%
3,CC1(C)OC(=CC=Nc2ccc(Cl)cc2)OC1(C)C,-0.4%
4,O=C(NC1CCCCC1)Sc1ccc(Cl)cc1,-6%
5,COc1ccc(C(=O)C2CCCN(Cc3cn(C)nc3-c3ccccc3)C2)cc1F (stereo unspecified),4.8%
6,Cc1cc(C(=O)CSc2nnnn2-c2ccc(O)cc2)c(C)n1C,3.7%
7,COCCCNC(=O)c1ccc2c3c(onc13)-c1ccccc1C2=O,84.1% (active)
8,CC(=O)Oc1ccc2c(c1)Oc1cc(OC(C)=O)ccc1C21OC(=O)c2ccccc21,9.9%
9,CC(NC(=O)CN1CCCC1)C12CC3CC(CC(C3)C1)C2 (stereo unspecified),-3.7%
10,Cc1nnc(SCC2=C(C(=O)O)N3C(=O)C(NC(=O)C(C)n4nc(C(F)(F)F)cc4C)C3SC2)s1 (stereo unspecified),0.4%
11,COc1ccc(-c2cc(C(=O)N3CCN(c4ccccc4O)CC3)c3ccccc3n2)cc1OC,13.3%
12,CCCSc1ccc(-c2nn(-c3ccccc3)cc2/C=C(/C#N)C(=O)NCCCOC)cc1,-5.1%
13,CCOc1ccccc1CNS(=O)(=O)c1ccc(-c2cnc(C3CC3)o2)cc1,99.5%
14,Cc1c(C(=O)NCc2ccc3c(c2)OCO3)sc2nc(-c3ccc(F)cc3)cn12,11.5%
15,CCOC(=O)C(C(=O)OCC)c1cc(Br)c2noc3c2c1C(=O)c1ccccc1-3,-10.2%
16,Cc1cc(C(F)(F)F)n(-c2nc(C(=O)N/N=C/c3ccc(F)cc3)cs2)n1,-8.1%
17,Nc1c(O)ccc2c1C(=O)c1ccccc1C2=O,-0.3%
18,C=CCc1c(C)nc(-c2ccccc2)nc1N/N=C(\C)c1ccccc1,8.1%
19,Cn1c(=O)c2c(ncn2Cc2nnc(N)s2)n(C)c1=O,3.3%
20,CCCCOC(=O)CSC(=S)N(C)Cc1cccs1,-12.9%
21,CSc1c(CC(=O)Nc2ccccc2)n(C)c2ccccc12,-1%
22,OC(CN1CCN(Cc2ccccc2)CC1)Cn1c2ccccc2c2ccccc21 (stereo unspecified),36.2%
23,Cc1ccc(NC2=C/C(=N/S(=O)(=O)c3cccs3)c3ccccc3C2=O)cc1,16%
24,O=C(O)CC/C(=N\NC(=O)CNC(=O)/C=C/c1ccccc1)c1ccccc1,2.6%

row,SMILES,inhibition
1,Clc1nc(CN2CCCCC2)nc2sc3c(c12)CCCC3,61.4% (active)
2,O=C(Nc1ccc2c(c1)OCCO2)NC1(C(F)(F)F)Oc2ccccc2O1,-14.5%
3,c1ccc(CNc2nc(NCc3ccccc3)c3ccccc3n2)cc1,72% (active)
4,Cn1c(-c2sccc2OCc2ccccc2)n[nH]c1=S,6.8%
5,O=C(N/N=C/c1cccc([N+](=O)[O-])c1)c1cc(-c2ccc3c4c(cccc24)CC3)n[nH]1,-4.6%
6,Cc1nc2ccccc2nc1OCc1cccc([N+](=O)[O-])c1,6.2%
7,O=C(Oc1ccc(N2C(=O)C3C4CCC(C4)C3C2=O)cc1)c1ccco1 (stereo unspecified),15.6%
8,CCOc1cc(-c2noc(CCC(=O)NCC3CCCO3)n2)ccc1OC (stereo unspecified),0%
9,CSc1ccc(CN(C)C(=O)c2cc(=O)c3ccccc3o2)cc1,-0.8%
10,CC(=O)Nc1ccc(NC(=O)c2ccc(C)c(S(=O)(=O)Nc3cccc(C)c3)c2)cc1,-3.1%
11,C=CCN(c1ccccc1)S(=O)(=O)c1c(C)[nH]c(=O)[nH]c1=O,0.3%
12,NS(=O)(=O)c1ccc(CCNC(=O)CSc2nc3ccsc3c(=O)n2CCCCCC(=O)O)cc1,14.8%
13,COc1ccc(-c2c3c(=O)n(C)c(=O)n(C)c3cn2-c2cc(OC)ccc2OC)cc1,11.5%
14,COc1ccc(C2c3ccc(O)cc3Oc3ncn(CCCO)c(=N)c32)cc1 (stereo unspecified),22%
15,CCCS(=O)(=O)N1CCCC(C(=O)Oc2ccc(C)c(C)c2)C1 (stereo unspecified),-6.5%
16,COc1ccc(S(=O)(=O)N(CC(=O)N2CCCCCC2)c2ccccc2OC)cc1,9.8%
17,COc1cccc(NC(=O)C23CCC(C)(C(=O)O2)C3(C)C)c1 (stereo unspecified),-7.9%
18,CC(C)(C)c1ccc(O)c(N=Cc2cc3c(cc2[N+](=O)[O-])OCO3)c1,-3.2%
19,CCN(CC)CCNC(=O)c1cc2c(s1)-c1ccccc1SC2,15.9%
20,COc1cccc(OC)c1C1=NC(C)(C)CO1,6.1%
21,CCOC(=O)CSc1nnc(Cn2nnc(-c3ccccc3)n2)n1CC,16%
22,O=C(O)CN=C(NS(=O)(=O)c1ccccc1)c1ccccc1,3.6%
23,CCc1nnc(NS(=O)(=O)c2ccc(NC(=S)NC(=O)/C=C/c3ccc(OC)cc3)cc2)s1,10.6%
24,C/C(Cl)=C\CSc1nnc2n(N)c(=O)c3ccccc3n12,-16.2%

row,SMILES,inhibition
1,CCSc1ccc(-c2nn(-c3ccccc3)cc2/C=C(/C#N)C(=O)NC)cc1,0.7%
2,O=C(Nc1ccc(-n2cnnn2)cc1)C(c1ccccc1)c1ccccc1,6.3%
3,C=CS(=O)(=O)c1ccc(Oc2ccc(S(=O)(=O)C=C)cc2)cc1,70.4% (active)
4,O=c1[nH]c2ccccc2nc1-c1c[nH]c2ccccc12,12.2%
5,N=c1c2c(ncn1CCCO)Oc1cc(O)ccc1C2c1ccccc1 (stereo unspecified),33.6%
6,COc1ccc(C2c3c(-c4ccccc4O)n[nH]c3C(=O)N2Cc2ccco2)cc1OC (stereo unspecified),-6.4%
7,CC/C(=C/c1sc2ccc(C)cc2[n+]1CCO)SC,-7.4%
8,O=C(CSc1ncccn1)N1CCN(S(=O)(=O)c2ccccc2)CC1,9.7%
9,CC1(C(=O)N(Cc2ccccc2)Cc2ccccc2)CC1(Br)Br (stereo unspecified),80.9% (active)
10,Cc1ccc(NS(=O)(=O)c2cc(C(=O)O)ccc2Cl)cc1,5.6%
11,[N-]=[N+]=N[C@@H](CCN1CC[C@H](NC(=O)OCc2ccccc2)CCC1=O)c1ccccc1,6.9%
12,CC(=O)Oc1ccc2ccccc2c1C(NC(=O)Cc1ccccc1)c1ccc(Cl)cc1 (stereo unspecified),3.5%
13,CCc1ccc(C(=O)COC(=O)[C@@H](NC(N)=O)[C@@H](C)CC)cc1,0.9%
14,COC(=O)c1c(NC(NC(=O)C(C)C)C(Cl)(Cl)Cl)sc2c1CCCC2 (stereo unspecified),76.3% (active)
15,CCOc1ccc(C(=O)NC(=S)N(Cc2ccccc2)Cc2ccccc2)cc1,8.8%
16,CCS(=O)(=O)Nc1ccc(Cc2ccncc2)cc1,-1.6%
17,CCOC(=O)c1cc(C#N)c(Oc2ccccc2OC)nc1-c1ccccc1,18.2%
18,C=CCN1C=CC(=C/C=C(/C#N)C(=O)OCC)C=C1,4.5%
19,O=C(c1ccccc1[N+](=O)[O-])N1CCN(Cc2ccc3c(c2)OCO3)CC1,0.2%
20,CN(C)c1ccc(/C=N/n2c(COc3ccccc3)n[nH]c2=S)cc1,1.6%
21,NCC(O)COCCC12CC3CC(CC(C3)C1)C2 (stereo unspecified),5.8%
22,COCCCn1c(=S)[nH]c2sc3c(c2c1=O)CCCS3,-0.4%
23,O=C(O)c1cc(NS(=O)(=O)c2ccc(N3CCCCC3)c([N+](=O)[O-])c2)cc(C(=O)O)c1,5%
24,COC(=O)c1c(-c2ccccc2)csc1N,1.1%

row,SMILES,inhibition
1,COc1ccc(N2C(=O)S[C@@H]3CS(=O)(=O)C[C@@H]32)cc1,14.8%
2,CCOC(=O)C1CCCN(C(=O)C2CCC(CNS(=O)(=O)c3ccc(NC(C)=O)cc3)CC2)C1 (stereo unspecified),-10.7%
3,CC(C)(C)OC(=O)NCc1ccc(CNC(=O)c2[nH]cnc2C(=O)N[C@@H](Cc2ccccc2)C(=O)OCc2ccccc2)cc1,35.5%
4,O=[N+]([O-])c1c(Nc2ccccc2O)cc(Cl)c2nonc12,-4%
5,Cc1ccc(Cn2c(SCC(=O)Nc3cccc(C)n3)nc3c2c(=O)n(C)c(=O)n3C)cc1,4.3%
6,[N-]=[N+]=NC[C@H](c1ccccc1)N1CCN(Cc2ccccc2)CCC1=O,9.8%
7,CCOC(=O)c1c(C)oc2ccc(O)cc12,3.1%
8,O=S(=O)(NCC1CCN(c2ccc(S(=O)(=O)N3CCOCC3)cc2)CC1)c1ccccc1,0.7%
9,COc1ccc(-c2nnn(CC(=O)NCCc3ccc(OC)c(OC)c3)n2)cc1,-2.6%
10,CCN(C(=O)CC(C)C)c1nnc(Cn2nnc3ccccc32)s1,6.1%
11,CS(=O)(=O)N(CC(O)CON=C1c2ccccc2-c2ccccc21)c1ccc(F)cc1 (stereo unspecified),4.1%
12,Cc1cccc(Cc2cnc(N3C(=N)SC(c4ccccc4)C3=O)s2)c1 (stereo unspecified),2.3%
13,CC1NC(=S)N(C2CCCCC2)C1=O (stereo unspecified),2.5%
14,N#CC1=C2N=C(N)c3ccccc3N2C2=C(C(=O)CCC2)C1c1ccc(Cl)cc1 (stereo unspecified),86.9%
15,O=C(c1ccccc1)N1N=C(c2ccccc2)CC1c1ccccc1[N+](=O)[O-] (stereo unspecified),4%
16,OCCNc1nc(NCc2ccccc2)c2ccccc2n1,-6.4%
17,S=C(Nc1ccccc1Oc1ccccc1)Nc1cccc(Cl)c1Cl,-5.2%
18,CCn1cc(CN2CCC(C(=O)Nc3ccc(Oc4ccccc4)nc3)CC2)cn1,17%
19,O=C1NC(=O)/C(=C\c2cn(CC(=O)N3CCOCC3)c3ccccc23)S1,-3.8%
20,COc1ccc(C)cc1NS(=O)(=O)c1cn(C)nc1C,3.9%
21,CCOc1ccc(NC(=O)c2ccccc2OCC(=O)c2ccc(C)cc2)cc1,-16%
22,CCCn1c(SCc2nc3sc(C)c(C)c3c(=O)[nH]2)nc2ccccc2c1=O,8.6%
23,COc1ccc(C(=O)N(CCCO)C(C)C(=O)NC2CCCCC2)cc1OC (stereo unspecified),-11.9%
24,Cc1ccccc1NC(=O)CSc1nc2ccccc2o1,-27.6%

# — PubChem BioAssay AID2013 (Sanford-Burnham Center for Chemical Genomics, 2009)
